ChEMBL document CHEMBL4513216, “Probing the Open Global Health Chemical Diversity Library for Multistage-Active Starting Points for Next-Generation Antimalarials” (ACS Infect Dis, 2020)
About 2,700 (4%) of roughly 68,000 compounds showed an effect of 50% or more. The sample as a whole holds a higher share of strong results than the screen did.

Test system: Plasmodium berghei
Assay: Screen against P. berghei liver stage (PbLuc), transformed with Luciferase, at 2uM
Format: functional, HepG2
Details: tested at 2 uM

| Compound | INHIBITION [%] |
| --- | --- |
| O=C(NCc1ccccn1)[C@@H]1CCO[C@@H]2CCN(Cc3ccoc3)C[C@H]21 | 11.08 |
| CC(=O)N1CCC2(C1)CN(S(=O)(=O)c1ccccc1)C2 | 56.76 |
| Cc1cnc(N2CCC3(CCN(CC4CC4)C3=O)CC2)nc1 | 51.19 |
| OCCNc1cc(-c2ccccc2)ncn1 | -7.01 |
| O=C(c1cnc(-c2ncccn2)s1)N1CCCC(n2cccn2)C1 (configuration not stated) | 5.09 |
| O=C1CCCN1CCCNCc1cc(O)c2cccc(Cl)c2n1 | -15.85 |
| COc1c(CNCCC(=O)NC2CCCC2)c(C(C)C)nn1C | -5.09 |
| Cc1cn(CC(=O)NC2CCC3(CC2)OCCO3)c2ccccc12 | 70.17 |
| O=C(O)c1ccccc1CN1CCCC(Cc2ccn[nH]2)C1 (configuration not stated) | 28.66 |
| COc1ccccc1Oc1ncccc1CNC(=O)[C@H](N)CC(C)(C)C | 62.39 |
| CC(=O)N(Cc1ncc(C)o1)C1CCN(CCc2ccncc2)C1 (configuration not stated) | -23.45 |
| Cn1nc(C(=O)N2CCC(Oc3ccc(C#N)cn3)CC2)ccc1=O | 37.08 |
| COCCN1CCCn2cnc(CNC(=O)N(C)C)c2C1 | 2.33 |
| CCN(C(=O)c1cc2c([nH]c1=O)CCCC2=O)C1CCCCC1 | -58.06 |
| Cc1noc(C)c1C(=O)N1Cc2ncn(C)c2C(COCC(C)C)C1 (configuration not stated) | 25.92 |
| NC(=O)COc1ccc(CN2CCNC(C(=O)NC3CC3)C2)cc1Cl (configuration not stated) | 32.69 |
| CC(C)(C)C(=O)N1CCN(Cn2nccc2-c2cccnc2)CC1 | 53 |
| CN1CCC(c2n[nH]c(=O)n2-c2cccc(Cl)c2)CC1 | -8.16 |
| Cn1c(N2CCOCC2)nc2cc(C(=O)N3CC(O)CO3)ccc21 (configuration not stated) | -23.4 |
| O=C(NCCN1CCOCC1)NCC(O)c1cccc(F)c1 (configuration not stated) | -27.69 |
| Cc1ccc(N2CCOC(C)(C(=O)N(C)C)C2)nn1 (configuration not stated) | 39.07 |
| O=C(NCCNc1ncccn1)c1ccc(Br)cc1 | -68.24 |

| Compound | INHIBITION [%] |
| --- | --- |
| O=C(c1ccccn1)N1Cc2nccn2CC(COc2cccnc2)C1 (configuration not stated) | -28.34 |
| CCn1nc(C)c2ncnc(N3CCCC(C)C3)c21 (configuration not stated) | 73.48 |
| O=C(Nc1ccc2c(c1)OCO2)N1CCN(CCn2cccn2)CC1 | 43.57 |
| CCc1nc(CNC(C)Cn2cccn2)cs1 (configuration not stated) | 55.7 |
| c1cnc(N2CCOCC3(CN(Cc4nccs4)CCO3)C2)nc1 (configuration not stated) | 14.39 |
| Cc1ccccc1OCC(O)CN1CCC(Cn2cccn2)CC1 (configuration not stated) | 33.22 |
| CCC1c2ccsc2CCN1C(=O)NCc1ccccn1 (configuration not stated) | -77.99 |
| OC(CNCCn1cccn1)c1ccc(C(F)(F)F)cc1 (configuration not stated) | -33.92 |
| Cn1ncnc1CNc1ccccc1C(=O)NC(C)(C)C | -38.42 |
| O=C(c1c[nH]c(=O)c(Cl)c1)N1CCc2ccccc2C1 | -15.11 |
| CC(C)[C@@H]1CN(C(=O)CN(C)Cc2ccccc2)C[C@H]1C(=O)O | 35.46 |
| CC(=O)N1N=C(c2ccccc2)OC1C(=O)NCCC1=CCCCC1 (configuration not stated) | 85.54 |
| CCc1n[nH]c(C(=O)NCCn2ccc(C)n2)c1C | 16.87 |
| COCCNc1ncc(-c2cccc(F)c2)c(-c2nccn2C)n1 | 27.12 |
| CN(C)C(=O)CN1CC=C(c2cnn(Cc3ccccc3)c2)CC1 | 21.95 |
| COCCn1cc2c(n1)C(CNCc1ccsc1)OCC2 (configuration not stated) | 30.19 |
| CCc1ccc(CNC(=O)CCNc2ncccn2)s1 | -18.99 |
| O=C(NC1CCCN(c2ccccc2Cl)C1)c1ccc(=O)[nH]n1 (configuration not stated) | 42.88 |
| CN1CCN(c2cnn(CCn3cccn3)c(=O)c2)CC1 | 26.14 |
| Cc1cc(C(F)(F)F)nc(CCNC(C)Cn2ccnc2)n1 (configuration not stated) | -15.14 |
| CN(CCCOc1ccccc1)C(=O)c1csc(-c2nnc[nH]2)n1 | 35.94 |
| COc1ccc(-n2ccc(C(=O)NCCN3CCCCCC3)n2)cc1 | 23.42 |

| Compound | INHIBITION [%] |
| --- | --- |
| CC(=O)Nc1nc(CN2CCOC(Cn3cncn3)C2)cs1 (configuration not stated) | -0.13 |
| CCn1cnnc1C1CCN(C(=O)c2cccc(-n3cccc3)c2)CC1 | -6.48 |
| CN1CC2(CCN(C(=O)c3ccc4nonc4c3)CC2)CC1=O | 10.02 |
| O=C(CCc1ccccc1)C1CCCN(Cc2cncn2C2CC2)C1 (configuration not stated) | 21.67 |
| Cc1cc(N2CCN(Cc3ccccc3)CC(O)C2)nc(N)n1 (configuration not stated) | 24.44 |
| Cc1cnc2c(S(=O)(=O)NCC3CCS(=O)(=O)C3)cccc2c1 (configuration not stated) | -84.03 |
| CCCN1CCN(C(=O)c2cc3ccccc3cn2)[C@H]2CS(=O)(=O)C[C@H]21 | 35.01 |
| O=C(c1cnc(C2CC2)s1)N1CCCCC1Cn1cccn1 (configuration not stated) | 21.31 |
| Cn1ncc2c(N[C@@H]3C[C@H]4CC[C@@H]3C4)nc(-c3ccncc3)nc21 | 67.85 |
| O=C(COCc1ccccc1)N1CCC(OCc2cccnc2)CC1 | 34.34 |
| CCc1ccc(NS(=O)(=O)C=c2[nH]c(=O)n3cccc3c2=O)cc1 | -1.14 |
| CN(CCc1ccncc1)Cc1nccn1Cc1ccccc1 | 33.78 |
| N#CCC(=O)NCc1nnc2n1CCN(Cc1ccco1)C2 | -4.53 |
| Cc1nn(C)c(C)c1C1CCCN1Cc1nc2ccccc2n1C (configuration not stated) | 53.11 |
| O=C1O[C@@H]2CN(C3CCOCC3)C[C@@H]2N1CCCc1ccc(F)cc1 | -23.46 |
| CC1(C)CNC(=O)CN(C(=O)Cc2ccccc2)C1 | 30.56 |
| CC(C)c1nc(CN(C)C2CCN(CCn3cc(C#N)cn3)C2)no1 (configuration not stated) | 60.09 |
| COC(=O)c1ccc(C(=O)NCc2ccc(Br)cc2)cn1 | 38.67 |
| O=C(NCCc1cccs1)[C@]12COC[C@H]1CN(c1ncccn1)C2 | 44 |
| O=C(CN1C=Nc2ccccc2S1(=O)=O)NCc1ccccc1F | 68.24 |
| COc1ccc2c(c1)C1(CCN(Cc3ccoc3)CC1)N(C)CC2 | -11.19 |
| CC[C@@H](Cn1ncc2ccccc2c1=O)NC(=O)c1cnccn1 | -10.89 |

| Compound | INHIBITION [%] |
| --- | --- |
| O=C(C1CC1)N1CCN(c2ccc(-n3cncn3)nn2)CC1 | 42.14 |
| CN(C)C(=O)c1cccc(CN2CCN(CCO)CC2)c1 | 54.99 |
| CS(=O)(=O)NCc1ccc(NC(=O)CC2=CCCCC2)cc1 | 35.9 |
| CC(C)Cc1cc(NC(=O)c2ccccc2)n(C)n1 | 49.9 |
| O=C1NCCN(Cc2ccccc2)C1CC(=O)N1CCc2n[nH]cc2C1 (configuration not stated) | 50.32 |
| COCCO[C@H]1CCN(C(=O)c2ccoc2C)[C@H]1Cc1cnn(C)c1 | 5.35 |
| Cc1cc(CN(C)C2CCCN(Cc3noc(C)n3)C2)on1 (configuration not stated) | -2.71 |
| NC(=O)N1CCCN(CCCSCc2ccccc2)CC1 | -16.28 |
| COc1ccc(CN2CCC3(CC(=O)N(c4cccc(F)c4)C3)C2)cc1 (configuration not stated) | 40.4 |
| O=C(Nc1cc(CSCCO)ccn1)c1ccc(Cl)o1 | -32.88 |
| CC(C)c1nnc2n1CCN(C(=O)c1cc3cc(F)ccc3[nH]1)C2 | 31.57 |
| COC1[C@@H]2CC[C@H]1CN(c1nc(C)nc3ccsc13)C2 (some centres not stated) | -67.34 |
| Cc1ccc(CN2Cc3c(C(=O)N(C)C)nn(C)c3C2)s1 | -35.2 |
| CC(CC(=O)Nc1ncn(CC(=O)N2CCCCCC2)n1)C1CC1 (configuration not stated) | 34.73 |
| Cc1nc(CN2CCCC(c3nccs3)C2)cs1 (configuration not stated) | -33.32 |
| COc1cc(CN(C)C(=O)NCCC(=O)NC2CCCC2)ccc1SC | 49.88 |
| O=C(NCc1cccc(F)c1F)c1cc(CN2CCCC(O)C2)on1 (configuration not stated) | -81.33 |
| CS(=O)(=O)c1ccc(C(=O)NCCNc2ncccn2)cc1 | 35.65 |
| CCc1nc(C2CCCN(C(=O)NC(C)C)C2)no1 (configuration not stated) | 9.82 |
| CC(=O)NCCNC(=O)C1(Oc2cccnc2C)CCNCC1 | 53.19 |
| O=C1CCC2(CCC(NC3CCOC3)CC2)N1Cc1ccccc1 (configuration not stated) | 35.34 |
| Cc1cnc2c(S(=O)(=O)N(C)C3CCS(=O)(=O)C3)cccc2c1 (configuration not stated) | 47.87 |

| Compound | INHIBITION [%] |
| --- | --- |
| Cn1cc(C2CCCN2C(=O)COCCOc2ccccc2)cn1 (configuration not stated) | -24.75 |
| CN(Cc1ccon1)C(=O)C1CC(=O)N(Cc2ccncc2)C1 (configuration not stated) | 15.96 |
| COCCCN(C)C(=O)Cn1cccc(OC)c1=O | 50.59 |
| CC(C)c1ccc(OCCC(=O)N2CCC(CC(N)=O)CC2)cc1 | 31.19 |
| CC(C)c1[nH]c2ncccc2c1CN1CCC(O)CC1 | 14.73 |
| CC1(C)CC(=O)N(CC(=O)Nc2ccon2)c2ccccc21 | 40.97 |
| CNC(=O)[C@H]1C[C@@H]2CN(S(=O)(=O)c3cccc(C)c3)C[C@@H]2N1C | 27.95 |
| Cc1noc(C(C)N2CCN(c3ncnc4ccccc34)CC2)n1 (configuration not stated) | 4.34 |
| CN(C)c1ncccc1CNc1cc(N2CCCC2CO)ncn1 (configuration not stated) | -1.02 |
| CCCS(=O)(=O)N1CCN(c2cc(-n3cnc(C)c3C)nc(C)n2)CC1 | 35.54 |
| Cn1cc(CN2C[C@H]3CCC[C@@]3(COc3ccccn3)C2)cn1 | 4.38 |
| O=C1CCC2(CCCN(Cc3ccccc3F)C2)N1CC1CC1 (configuration not stated) | 70.48 |
| Cc1nc(N2CCN(C(=O)C3CCCC3)CC2)c2c(n1)c(C)nn2C | -36.89 |
| Cc1noc(C)c1CN(C)CC(c1cccs1)N1CCOCC1 (configuration not stated) | 43.7 |
| Cc1nc(=O)c(CC(=O)N2C[C@H]3CC[C@@H](C2)N(CC2CCC2)C3)c[nH]1 | 68.39 |
| CCc1cc(CNC(=O)NCC(c2ccco2)N2CCCC2)[nH]n1 (configuration not stated) | 42.11 |
| N#Cc1ccc(C(=O)N2CCC3(CC2)C(=O)Nc2ccccc23)cn1 | 24.88 |
| CO[C@H]1CN(C(=O)c2cc3ccccc3[nH]2)CC[C@H]1N | 13.24 |
| COc1cccc(-c2cc(NCC(=O)O)nc3[nH]ccc23)n1 | 74.44 |
